Assay outcomes (PubChem)
BAZ2B block: BAZ2B (human) inhibition | Q9UIF8 | AID 504333 | 360,000 compounds, 4.4% hits | Potency, µM (doses to about 114 µM), inactives show at the top dose activity change, negative = inhibition, usual class: inhibitors | AlphaScreen BAZ2B-H3K14Ac peptide displacement; further: on the % scale 0 is the no-effect control and ±100 the full control effect; nearly all actives have a fitted effect of over 60% in size
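BAZ2B 50 nM plus b-H3(5-23)K14Ac 50 nM, PBS pH 7.4/0.01% Tween-20, 30 min RT; compound added (max 110 uM), 30 min RT; streptavidin donor/Ni-chelate acceptor beads 10 ug/mL final, 20 min dark; AlphaScreen read.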
HP1b chromo inh: HP1-beta chromodomain-methylated histone interaction inhibition | Potency, µM (highest dose often 114 µM), without a hit: at the highest dose activity change, negative = inhibition, most hits filed as inhibitors | AID 540317 | AlphaScreen HP1-beta / biotin-H3K9me3 peptide binding | 390,000 compounds, 0.56% hits; further: nearly all actives have a fitted effect of over 70% in size
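AlphaScreen: HP1-beta (50 nM) preformed 30 min with biotin-H3(1-18)K9me3 peptide (50 nM) in PBS pH 7.4, 0.01% Tween-20. Compound added for 30 min at RT, then streptavidin donor/nickel chelate acceptor beads (10 ug/mL) for 30 min.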
Sfp inh: blocks B. subtilis Sfp PPTase activity | Q9F4F7 | Biochemical Sfp PPTase activity, qHTS | Potency, µM, inactives show largest response in the series, negative = inhibition, actives largely listed as inhibitors | 310,000 compounds, 3.5% hits;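 further: the enzyme is Sfp with the accession as filed and its product quenches rhodamine fluorescence; 0% = enzyme reaction without inhibitor and -100% = no enzyme wells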
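Fluorescence-quenching assay: 15 nM Sfp-PPTase preincubated 15 min at room temperature with compound, then 5 uM rhodamine-CoA and 12.5 uM BHQ-2-labelled YbbR peptide added. Fluorescence (ex 525/em 598 nm) read at start and after 30 min; difference gives rate.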
TDP1 inh: inhibitors of human tyrosyl-DNA phosphodiesterase TDP1. Q9NUW8. recombinant TDP1, AlphaScreen DNA substrate cleavage. Potency, µM (doses to about 130 µM), without a hit: at the top dose activity change, negative = inhibition, actives largely listed as inhibitors. 350,000 compounds, 0.28% hits; further: on the % scale 0 is the no-effect control and ±100 the full control effect; nearly all actives have a fitted effect of over 40% in size
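Compounds were preincubated with Tdp1 (1 nM final) for 15 min at room temperature before substrate (15 nM final) started a 5 min reaction; beads (10 ug/ml final) were then added for 10 min before AlphaScreen detection.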
JMJD2A Tudor: blocks the human JMJD2A Tudor domain | AlphaScreen JMJD2A-Tudor / H3K4me3 peptide binding | O75164 | Potency, µM (titrated, usually from 114 µM), inactives show at the highest dose activity change, negative = inhibition, hits mostly inhibitors | 390,000 compounds, 4.4% hits; further: on the % scale 0 is the no-effect control and ±100 the full control effect; nearly all actives have a fitted effect of over 50% in size
G9a inh: blocks human histone lysine methyltransferase G9a; 350,000 compounds, 8.8% hits; G9a H3K9 monomethylation, AlphaScreen, 2 h; Potency, µM (series often up to 102 µM), without a hit: at the highest dose activity, negative = inhibition, usual class: inhibitors; Q96KQ7; further: on the % scale 0 is the no-effect control and ±100 the full control effect; nearly all actives have a fitted effect of over 75% in size
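Quantitative HTS format: methyltransferase activity on a biotin-tagged H3K9 peptide is measured by AlphaScreen, using a rabbit anti-monomethyl-H3K9 antibody with streptavidin donor and anti-IgG acceptor beads. Final levels are 20 nM enzyme, 500 nM peptide, 20 uM SAM; 2 h RT.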
Starred values were filed as active, the others as inactive; u = inconclusive; x = no result shown; [ ] = dose if it differs, or a comment. Only some compounds are listed: those with a hit (about 12% of all), similar ones and a draw of the others. The call rests on the fitted dose curve; in most records, active means well fitted curve in the direction sought with a large enough effect; inconclusive means small, poorly fitted or top-dose-only effect, or another doubt; inactive means no such curve, though single readings can be large; an effect the other way counts as inactive or inconclusive. Potency means the concentration at half of the fitted maximal effect.

SMILES	BAZ2B block	HP1b chromo inh	Sfp inh	TDP1 inh	JMJD2A Tudor	G9a inh
COc1cccc(N2CCN(c3ncnc4onc(-c5ccc(Cl)cc5)c34)CC2)c1	26.8%	73.7%	x	3.8%	-15.4%	9.4%[59 µM]
COC(=O)c1c(NC(=O)c2nc(SCc3ccccc3C)ncc2Cl)sc2c1CCCC2	24.2%	63.5%	x	0.0%	-25.5%	29.9%[59 µM]
CCOC(=O)C1=C(C)NC2(O)c3ccccc3C(=O)C12O (centres undefined)	u	0.7%	79.4µM*	-3.1%	u	-32.6%[59 µM]
Cc1[nH]c(-c2ccco2)nc1C(=O)O	u	0.6%	79.4µM*	-8.6%	10µM*	20µM*
CC1(C)Cc2c(C#N)c(N3CCN(C(=O)c4ccccc4)CC3)nc(-c3ccco3)c2CS1	50.1µM*	-1.5%	20µM*	2.4%	-33.9%	14.1µM*
COc1ccc(NC(=O)CN(C)C(C)C(=O)N2CCCCC2)cc1 (centres undefined)	22.4µM*	-49.6%	u	-2.3%	0.891µM*	u
COc1ccc(-n2nc([N+](=O)[O-])c(=NCc3cccnc3)n2O)cc1	-9.0%	20.7%	5.1%	1.1%	-15.4%	18.3%[59 µM]
CC(C)c1cccc2c([Si](C)(C)C)c3c(nc12)-c1cccc(=O)n1C3	x	x	44.7µM*	-0.9%	x	x
COc1ccc(-c2nnc3ccc(SCC(=O)N4CCCC4)nn23)cc1	9.1%	43.0%	u	-1.0%	-8.5%	50.1µM*
COc1ccc(C(=O)c2ccsc2N)cc1	u	-0.9%[57 µM]	1.0%	x	-33.9%	u
[C-]#[N+][C@H](O[C@@H]1O[C@H](CO)[C@@H](O)[C@H](O)[C@H]1O)c1ccccc1	x	38.0%	x	x	-10.2%	x
Cc1cccc(N(C)C(=O)CCS(=O)(=O)c2ccc3c(c2)oc(=O)n3C)c1	0.3%[57.1 µM]	0.3%	x	5.3%	-22.0%	2.82µM*
S=c1nc(-c2ccco2)[nH][nH]1	u	u	28.2µM*	5.0%	7.08µM*	1.78µM*
COc1ccc(CN2CCN(CCCc3ccccc3)CC2)c(OC)c1	31.6µM*	x	-22.6%	2.6%	x	3.98µM*
COc1ccc(C2=Nn3c(nnc3-c3ccc(OC)cc3)SC2)cc1	4.7%	-20.5%	u	8.7%	u	5.5%[59 µM]
CNC(=S)N/N=C(\C)c1ccc2c(c1)OCO2	u	10.3%	79.4µM*	4.9%	-32.6%	u
Cc1ccc(-c2nc(CS(=O)CC(=O)NCc3ccccc3Cl)c(C)o2)cc1 (centres undefined)	u	8.6%	x	4.6%	-29.0%	u
Cc1[nH]cnc1CSCCN	u	-5.8%	7.08µM*	5.1%	1µM*	u
CC1CCCN(C(=O)C2CCN(CC3CC=CCC3)CC2)C1 (centres undefined)	6.9%	u	-3.9%	-8.1%	8.91µM*	u
CCOC(=O)C1=NNC(C(=O)c2ccccc2)C1c1ccc(C)cc1 (centres undefined)	-21.1%	20.0%	9.8%	1.2%	-20.3%	-3.0%
CCCN(CC(=O)Nc1cc(C)on1)CC(=O)Nc1ccccc1C	-2.0%	21.0%	x	0.2%[56.1 µM]	-2.8%	5.5%[2.33 µM]
COc1ccc(CNc2ncncc2-c2ccc(N(C)C)cc2)c(OC)c1	x	x	79.4µM*	x	x	-0.7%[0.501 µM]
COc1ccc(C(CCN2CCN(c3ccccc3)CC2)c2c(OC)cc(OC)c3c(-c4ccccc4)cc(=O)oc23)cc1 (centres undefined)	u	-8.6%	21.7%	15.6%	u	u
O=C(O)CC/C=C\CC[C@@H]1[C@@H](N2CCCCC2)[C@@H](O)C[C@@H]1OCc1ccc(-c2ccccc2)cc1	x	x	-5.2%	x	x	u
Cc1ccc(NC(=O)CN(C)C(=O)CCSc2ccc(F)cc2)cc1	-3.0%	33.0%	x	-0.6%[56.1 µM]	0.3%	-48.0%[2.33 µM]
SMILES	BAZ2B block	HP1b chromo inh	Sfp inh	TDP1 inh	JMJD2A Tudor	G9a inh
COc1cc(C)ccc1OCc1cc(C(=O)N2CCN(C)C[C@@H]2c2ccccc2)no1	-35.9%	53.6%	8.3%	5.7%	-15.8%	-44.8%
CCOC(=O)N1CCC(=NNS(=O)(=O)c2cccc([N+](=O)[O-])c2)CC1	-4.4%	29.6%	56.2µM*	7.1%	-6.6%	u
Cc1ccc(C(=O)NCCc2c[nH]c3ccccc23)c(C)c1	50.1µM*	-8.2%	0.7%	x	-26.2%	-44.4%
CC(C)CC1CC(C)(c2csc(NNC(=O)c3ccccc3)n2)OC1=O (centres undefined)	0.1%	28.8%	-5.7%	2.3%	-9.7%	44.7µM*
CC(=O)Nc1ccc(/C=N/NS(=O)(=O)c2cc(C)ccc2C)cc1	-37.2%	35.8%	-11.0%	-8.3%	-4.0%	50.1µM*
Cc1ccc(NC(=O)CS(=O)CC(=O)Nc2ccccc2-c2ccc(C)o2)cc1 (centres undefined)	-8.1%	26.4%	-13.7%	x	-23.5%	u
CCOC(=O)C1CCCN(S(=O)(=O)c2ccc(-c3cc(C)no3)s2)C1 (centres undefined)	-7.6%	81.4%	-0.2%	-4.8%	16.8%	-1.8%[0.0925 µM]
CCCn1c2ccccc2c2cnn(CC(=O)Nc3cc(C)c(Cl)cc3OC)c(=O)c21	-6.7%	23.6%	x	0.0%	3.6%	-13.9%[59 µM]
Cc1ccc(NC(=O)CC2SC(=O)N(c3ccccc3)C2=O)cc1 (centres undefined)	-6.1%	8.3%	20µM*	9.8%	-20.5%	u
Cc1ccc(S(=O)(=O)N(C)CC(=O)Nc2ncccc2C)cc1	-0.9%	16.2%	x	-2.1%	-4.1%	-21.3%
CCc1ccc(S(=O)(=O)c2nnn3c2nc(N2CCCC2)c2sccc23)cc1	-0.7%	66.2%	x	2.6%	3.3%	17.7%[59 µM]
O=[N+]([O-])C(=C1SCCS1)C(=C(Cl)Cl)N1CCCCC1	7.94µM*	25.1µM*	-4.1%	11.1%	35.5µM*	6.31µM*
